# Biological target: CDK3/Cyclin E (Homo sapiens) (UniProt P24864+Q00526)
# Conditions: at 0.1 µM
# 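Note: reported percentages are mean inhibition values.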
# Chain of CDK3/Cyclin E (Homo sapiens) (P24864 whole entry, looked up): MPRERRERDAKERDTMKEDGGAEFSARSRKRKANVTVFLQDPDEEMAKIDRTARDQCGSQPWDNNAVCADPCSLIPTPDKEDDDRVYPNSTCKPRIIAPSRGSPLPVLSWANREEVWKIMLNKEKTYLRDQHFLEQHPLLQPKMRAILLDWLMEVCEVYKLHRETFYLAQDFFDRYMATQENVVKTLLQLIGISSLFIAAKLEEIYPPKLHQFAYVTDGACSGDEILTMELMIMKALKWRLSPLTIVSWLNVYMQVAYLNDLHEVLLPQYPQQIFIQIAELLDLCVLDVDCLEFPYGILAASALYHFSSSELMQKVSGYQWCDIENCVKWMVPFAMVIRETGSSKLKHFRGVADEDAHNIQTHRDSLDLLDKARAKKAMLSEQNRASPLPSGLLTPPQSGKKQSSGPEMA
# Chain of CDK3/Cyclin E (Homo sapiens) (Q00526 whole entry, looked up): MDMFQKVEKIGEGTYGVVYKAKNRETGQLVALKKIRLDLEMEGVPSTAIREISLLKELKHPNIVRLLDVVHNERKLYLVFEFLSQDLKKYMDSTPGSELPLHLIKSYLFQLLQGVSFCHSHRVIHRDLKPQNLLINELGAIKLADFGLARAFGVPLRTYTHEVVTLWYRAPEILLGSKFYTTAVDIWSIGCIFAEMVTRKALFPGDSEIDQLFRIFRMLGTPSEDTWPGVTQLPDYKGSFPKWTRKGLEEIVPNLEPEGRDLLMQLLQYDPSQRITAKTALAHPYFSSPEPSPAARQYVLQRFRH
row,Compound,inhibition [%]
1,CCCN(CCS(C)(=O)=O)Cc1ccc(-c2ccc3ncnc(Nc4ccc(OCc5cccc(F)c5)c(Cl)c4)c3c2)o1,0.67
2,CCn1c(-c2nonc2N)nc2c(C#CC(C)(C)O)ncc(OC3CCNCC3)c21,-1.98
3,CCn1c(-c2nonc2N)nc2c(C#CC(C)(C)O)nc(OC[C@H](N)c3ccccc3)cc21,-2.75
4,CC(=O)Nc1cccc(C#Cc2cncnc2Nc2ccc(OCc3cccc(F)c3)c(Cl)c2)c1,1.66
5,Cc1ccc(O)cc1Nc1ccnc2cc(-c3ccccn3)ccc12,1.95
6,CCn1c(-c2nonc2N)nc2cnc(Oc3cccc(NC(=O)c4ccc(N(C)C)cc4)c3)cc21,-1.33
7,NC(=O)c1sc(-n2cnc3ccc(C(F)(F)F)cc32)cc1OCc1ccccc1Br,1.2
8,CCc1nn2ncccc2c1-c1ccnc(NC2CC2)n1,-0.69
9,N#Cc1c(NC(=O)CN2CCOCC2)sc2c1CCCC2,5.84
10,CN(C)CCOc1ccc(-c2nc(-c3ccncc3)c(-c3ccc4c(c3)CC/C4=N\O)[nH]2)cc1,3.78
11,CCOc1ccc2c(-c3ccnc(Nc4cccc(C(F)(F)F)c4)n3)cnn2n1,2.12
12,COc1cccc(-c2c[nH]c3c(N/N=C/c4ccncc4)ncnc23)c1,6.61
13,c1cc(-c2cnn3nc(N4CCOCC4)ccc23)nc(NC2CC2)n1,2.41
14,CNC(=O)c1cncc(/C=C/c2ccccc2Cl)c1,0.31
15,c1ccc(-c2nc3n(c2-c2ccc4c(c2)OCO4)CCC3)nc1,2.37
16,Fc1cccc(COc2ccc(Nc3ncnc4sc(-c5ccco5)cc34)cc2Cl)c1,-0.59

# Reference: ChEMBL document CHEMBL1961873, “Compounds: GSK PKIS; Assays: Nanosyn kinase panel” (2012)
